Consider two compounds from PubChem BioAssay AID2530 (National Center for Advancing Translational Sciences (NCATS), 2010).

The assay addresses Luciferin 4-monooxygenase (Photuris pensylvanica) (UniProt Q27757). Put plainly: Secondary Assay for Luciferase (Kinase-Glo TM) Inhibition Counterscreen. As to the method:
NIH Chemical Genomics Center [NCGC] Malcolm Walkinshaw, Hugh Morgan, Linda Gilmore University of Edinburgh, UK MLPCN Grant: 1 R03 MH085697-01 NCGC Assay Overview: Luciferase (Kinase-Glo, Promega Corporation) was assayed for its ability to generate light using ATP and luciferin as substrates. The ATP concentration in the assay (10 uM) was within the linear range of enzyme activity for the assay conditions used. This assay was used as an counter screen for human pyruvate kinase M2 isoform.
NCGC Assay Protocol Summary: Four uL of substrate mix (final concentration, 50 mM imidazole pH 7.2, 50 mM KCl, 7 mM MgCl2, 10 uM ATP, 0.01% Tween 20, 0.05% BSA) was dispensed into white 1536 well plates. Twenty-three nL of compound was delivered by a pin tool and 2 uL of luciferase detection mix (Kinase-Glo, Promega)) was added. Following 8-minute incubation at ambient temperature, luminescence was measured by a ViewLux (Perkin Elmer) at 5 seconds exposure/plate. Data were normalized to the controls for basal activity (DMSO only) and 100% inhibition (40 uM SIB 1757) and curve fitting was performed using Hill equation.
(In general: Kinase-Glo reads ATP consumption through a luciferase reaction.)

Inconclusive results are not listed. Where a call stands in place of a potency, no number is given. The source made the active and inactive calls. Calls come from the whole dose curve; as a rule, active = well fitted inhibition curve with a large enough effect; inconclusive = small, poorly fitted or top-dose-only effect; inactive = flat fitted curve, though single readings scatter.
Potency is the fitted concentration of half-maximal effect.

As for `C[C@]12CC[C@@H]3c4ccc(O)c(O)c4CC[C@H]3[C@@H]1CC[C@@H]2O`, the Potency entry was “inactive”.

Take `Cc1ccc(C(=O)n2c(N)nc3ccccc32)cc1`: the Potency was 11.6 µM (active).
